The values that follow come from PubChem BioAssay (NCATS).

The structures appear in SMILES notation. Results filed as inconclusive are left out. A call without a number means that no potency is given here. Activity calls are given as the source filed them. Calls follow the shape of the dose curve; as a rule, active = well fitted inhibition curve with a large enough effect; inconclusive = small, poorly fitted or top-dose-only effect; inactive = no such curve, though single readings can be large or run the other way.
Potency is read from the fitted curve at half-maximal effect.

This test can be described thus: Counterscreen qHTS for small molecule stabilizers of the endoplasmic reticulum resident proteome: GLuc-NoTag assay (AID 1508627). The conditions noted are these: Gaussia luciferase NoTag secretion counterscreen, luminescence, thapsigargin 100 nM for final 4 h; series mostly up to 76.4 µM. The essentials: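 Counterscreen line: SH-SY5Y-GLuc-NoTag cells, treated with compound 19 hr before a 4 hr, 100 nM thapsigargin calcium depletion. Secreted Gaussia luciferase in the medium was measured by luminescence after coelenterazine was added (0.07x final), with cells unlysed.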
Background: Counterscreens check selectivity or assay interference.
With `C=C1C(=O)OC2C=C(C)CCC=C(C)CCC12` (centres undefined), the Potency entry was “inactive”.

In the case of `O=C1c2ccccc2-[n+]2ccc3c([nH]c4ccccc43)c21`, the Potency was 2 µM (active). As for `CC[C@H]1OC(=O)[C@H](C)[C@@H](O[C@H]2C[C@@](C)(OC)[C@@H](O)[C@H](C)O2)[C@H](C)[C@@H](O[C@@H]2O[C@H](C)C[C@H](N(C)C)[C@@H]2O)[C@](C)(O)C[C@@H](C)CN(C)[C@H](C)[C@@H](O)[C@]1(C)O`, the Potency entry was “inactive”. In the case of `O=c1ccn([C@@H]2O[C@H](CO)[C@H](O)[C@H]2O)c(=O)[nH]1` it was “inactive”.
